The test system of this assay is Scedosporium aurantiacum CBS 136046. Put plainly: growth inhibition relative to DMSO control (OD600); higher = more antifungal activity, active = 80 or more; extreme values may be limits of the assay. As to conditions: 5 µM; 72 h; 37 °C.
With `CN1CCN(c2ccc3[nH]c(-c4ccc5[nH]c(-c6ccc(O)cc6)nc5c4)nc3c2)CC1`, the growth inhibition was 11.7% (inactive).

For `N=C(N)c1ccc(COc2ccc(Cl)cc2)cc1`, the growth inhibition is 19.9% (inactive).

For `O=C(NC1CCCc2c1[nH]c1ccc(Cl)cc21)c1ccccn1` (stereo not given), the growth inhibition was 15.1% (inactive).

On to `O=C(Cn1cnc2ccccc2c1=O)Nc1ccccc1`, for which the growth inhibition is 1.51% (inactive).

Consider `C(=C\c1nc2ccccc2[nH]1)/c1ccc2c(c1)OCO2`, for which the growth inhibition is 17.1% (inactive).

The values above are taken from the supplement of paper PMC9897528.
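Note: conidia screened in RPMI 1640 medium under 5% CO2, growth read by spectrophotometer, medium with 0.5% DMSO serving as the untreated reference.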
